FBW7 activator = FBW7 E3 ligase activators, primary screen, biochemical, AlphaScreen, human; hit rate 0.13% among 650,000; F-box/WD repeat-containing protein 7 (Homo sapiens), Q969H0; AlphaScreen FBW7–phospho-cyclin E peptide binding, activator screen; normalized activity (activation), % at 26.1 µM; AID 1259310, 2017; in the data active = normalized activity above about 1.9%;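 also: purified mutant Fbw7 with reduced substrate affinity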
TEAD-YAP inh = TEAD-YAP interaction inhibition, primary screen, TEAD-YAP interaction inhibitor project, luminescence, HEK-TIYL cells; TEAD-Gal4/YAP UAS-luciferase luminescence; inhibition, % at 9.12 µM; hit rate 1.4% among 640,000; AID 1259422, 2018; in the data active = inhibition above about 32%;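 also: 0% = median of test compound wells and 100% = reference inhibitor wells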
MITF inh = MITF inhibitors, primary screen, biochemical, AlphaScreen, human; Microphthalmia-associated transcription factor (Homo sapiens), O75030; AlphaScreen MITF homodimerization, bead proximity signal; inhibition, % at 2.6 µM; hit rate 0.91% among 650,000; AID 1259374, 2018; in the data active = inhibition above about 50%;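 also: 0% = vehicle wells with protein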
GPR151 activ = activators of human GPR151, primary screen, cell-based, PathHunter beta-arrestin, luminescence | activation, % at 11.2 µM | hit rate 1% among 650,000 | G-protein coupled receptor 151 (Homo sapiens), Q8TDV0 | PathHunter beta-arrestin GPR151 cells; in the data active = activation above about 4.9%;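 also: 0% = median of compound wells and 100% = cells with positive control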
Target sequence (Q8TDV0 whole entry, looked up): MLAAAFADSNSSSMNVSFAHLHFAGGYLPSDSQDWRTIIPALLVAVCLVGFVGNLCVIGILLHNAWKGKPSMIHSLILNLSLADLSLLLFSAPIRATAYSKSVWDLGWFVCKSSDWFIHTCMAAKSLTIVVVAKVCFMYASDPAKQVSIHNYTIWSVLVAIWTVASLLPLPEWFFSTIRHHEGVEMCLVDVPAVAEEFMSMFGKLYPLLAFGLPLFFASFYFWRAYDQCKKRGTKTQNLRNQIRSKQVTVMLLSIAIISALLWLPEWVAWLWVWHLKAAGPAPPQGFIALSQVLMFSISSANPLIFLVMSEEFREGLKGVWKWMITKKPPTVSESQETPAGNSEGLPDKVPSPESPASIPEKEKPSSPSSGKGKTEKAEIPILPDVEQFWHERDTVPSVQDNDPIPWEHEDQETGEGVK
* hit, by the source's call; ! = a repeat was not active. Only some compounds are listed: those with a hit (about 3.5% of all), similar ones and a draw of the others.

SMILES | FBW7 activator | TEAD-YAP inh | MITF inh | GPR151 activ
COc1ccc2c(c1)OC/C(=C\c1cccs1)C2=O | 0 | -45 | 10 | -1
COc1cccc(CC2(CO)CCN(C(=O)Cn3cnnn3)CC2)c1 | 0 | 4 | 11 | -2
CCOC(=O)c1ccc(N2C(=O)C(=O)/C(=C(/O)c3ccc(OC)cc3)C2c2ccc(C)cc2)cc1 (centres undefined) | 0 | 3 | -4 | -1
COc1ccc(C(=O)N/N=C(\C)CC(=O)Nc2cccnc2)cc1OC | 0 | 34* | 8 | -1
COc1cccc(-c2noc(C3CCCN(C(=O)c4c(OC)cccc4OC)C3)n2)c1 (centres undefined) | 0 | 63* | 10 | -1
O=C(N/N=C/c1ccc(O)c(O)c1O)c1ccccc1-n1cccc1 | -1 | 9 | 56* | -1
O=C(NCC1CCC2(CCN(C(=O)/C=C/c3ccc(F)c(F)c3)CC2)O1)c1ccccn1 (centres undefined) | 0 | 11 | 10 | 1
CCOC(=O)c1c(SCc2ccc(Cl)cc2Cl)nc(=O)[nH]c1C | 0 | -2 | 4 | 1
CC(C)N(CCNc1nc(-c2ccc(C(=O)NC3CC3)cc2)nc2c1ncn2CCN1CCCC1=O)C(C)C | 0 | 7 | 4 | 1
O=C(CN1CCCC1)Nc1ccccc1N1CCOCC1 | 0 | 0 | 34 | -1
COc1ccc(OCC(=O)Nc2ccc(-c3cc4ccccc4oc3=O)cc2)cc1 | 0 | 43* | -8 | 0
Cc1cc(Nc2ccc(N3CCOCC3)cc2)nc(Nc2ccc3ncccc3c2)n1 | 0 | 57* | -1 | 1
COC(=O)c1cn[nH]c1NC(=S)Nc1ccc(Br)cc1 | 0 | 39* | -4 | 0
Cc1ccc(C2Nc3ccc(C(=O)c4ccccc4)cc3NC3=C2C(=O)CCC3)cc1 (centres undefined) | 0 | 41* | -2 | -1
Cc1ccc(C(=O)N2CCCc3ccccc32)cc1C | 0 | -12 | 4 | -1
COC(=O)C1=CN(CC2CCCO2)C=C(C(=O)OC)C1c1cccc(Oc2ccccc2)c1 (centres undefined) | 2.4* | -24 | -16 | 0
COc1ccc(C(=O)NC(C)C2CC2)cc1OC1CCN(C(C)=O)CC1 (centres undefined) | 0 | 5 | -11 | 1
Clc1ccc(-n2ncc3c(N4CCOCC4)ncnc32)cc1 | 0 | 80* | -9 | 0
COC(=O)C1=C(C)NC2=C(C(=O)CC(c3ccc(OC)c(OC)c3)C2)C1c1ccccc1C (centres undefined) | 0 | 2 | 3 | 0
Cc1cccc(N2CCN(c3ncnc4c3cnn4-c3ccccc3)CC2C)c1 (centres undefined) | 1 | 43* | 14 | -1
CCc1ccc(OCC(=O)Nc2nccs2)c(Br)c1 | 0 | 95* | 9 | -8
CCOc1cc(/C=C2/C(=N)N3N=C(CC(C)C)SC3=NC2=O)ccc1OCCOc1cccc(OC)c1 | 0 | 17 | 18 | 0
N[C@H](Cc1cccc(F)c1)c1nc2ccc(-c3cn[nH]c3)cc2c(=O)[nH]1 | -1 | 68* | 8 | 1
CCN(CC)S(=O)(=O)c1c(C)nn(C(=O)COc2ccc(C)cc2)c1C | 0 | 0 | -3 | 3
CCCCC(=O)Nc1sc2c(c1C(N)=O)CCN(C(=O)OCC)C2 | 0 | 50* | 7 | -1
SMILES | FBW7 activator | TEAD-YAP inh | MITF inh | GPR151 activ
Oc1c(C(Nc2nccs2)c2ccccn2)ccc2cccnc12 (centres undefined) | 0 | 76* | 43 | 1
COc1ccc(C2C(C#N)=C(N)Oc3c2c(C)nn3-c2ccccc2)cc1OC (centres undefined) | 0 | -2 | 1 | 1
COc1ccccc1N1CCN(CC(O)COc2cccc3ccccc23)CC1 (centres undefined) | 0 | 38*! | 12 | 0
COc1ccc(-c2nc3ccccc3[nH]2)cc1 | 0 | 50* | -3 | -11
COC(=O)c1ccc(C2Nc3ccc(C(=O)O)cc3C3C=CCC32)cc1 (centres undefined) | -1 | 4 | 75* | 0
CC(C)n1cnc2c(Nc3ccccc3)nc(Nc3ccc(C(F)(F)F)cc3)nc21 | 0 | -8 | 9 | 1
C/C=C/c1ccc(OCCCCN2CC(C)OC(C)C2)c(OC)c1 (centres undefined) | 0 | -10 | 32 | 1
CCOC(=O)c1c(NC(=O)CN(C)C)sc(C)c1C | 0 | 6 | 5 | 0
Cc1ccc(CN2CCNC(=O)C2CC(=O)N2CCCN(c3ncccn3)CC2)o1 (centres undefined) | 0 | -1 | -17 | 1
CC1=CC(C)(C)N(C(=O)CN2C(=O)C3CCCCC3C2=O)c2ccc(OC(=O)CN3C(=O)C4CCCCC4C3=O)cc21 (centres undefined) | 0 | 5 | 21 | 0
O=C(Nc1ccc2ncsc2c1)c1ccc(F)cc1 | 1 | -37 | 22 | -5
COc1cccc(CCc2nc3c(OC)cc(-c4cn[nH]c4)cc3c(=O)[nH]2)c1 | 1 | 36* | 16 | -1
Cc1cc(NC(=O)CN(C)S(=O)(=O)c2ccc3nc(C)sc3c2)n[nH]1 | 0 | 5 | -1 | 0
COc1ccc(S(=O)(=O)Nc2ccc(C)c(C)c2)cc1[N+](=O)[O-] | 0 | 1 | 10 | 4
CCOc1cccc(CN2CCCCCC2)c1O | 0 | -1 | 10 | 0
CCOC(=O)C1=C(C)N=c2s/c(=C\c3ccc(C(C)C)cc3)c(=O)n2C1c1ccc(C(C)C)cc1 (centres undefined) | 0 | 10 | 5 | 0
COc1ccccc1NC1CC(=O)N(c2ccc(Br)cc2)C1=O (centres undefined) | 0 | 6 | -5 | 0
Nc1ccc(Cl)c(NC(=O)c2ccc(Cl)cc2Cl)c1 | 1 | 87* | 0 | 1
O=C(CSc1nc(-c2ccco2)cc(C(F)(F)F)n1)Nc1cccnc1 | 0 | 48* | 8 | 1
COc1ccc(C(NC(=O)C(C)C)c2ccc3cccnc3c2O)cc1OC (centres undefined) | -2 | 90* | 62* | 1
Cc1ccccc1CN1CCN(C(=O)c2ccccc2)CC1 | 0 | 2 | 37 | -1
Cc1ccccc1/C=N/Nc1ccc(S(N)(=O)=O)cc1[N+](=O)[O-] | 2.0* | -13 | 14 | 1
COc1ccc(-c2nc(NCCCN3CCCC3=O)c3ncn(-c4ccccc4)c3n2)cc1 | 0 | 20 | 10 | 3
COC(=O)c1ccccc1NC(=O)CSc1nnc(NC2CCCCC2)s1 | 0 | 40* | 10 | 0
Cc1ccc2[nH]c3nc(N/N=C/c4ccc(O)cc4O)nnc3c2c1 | -2 | 63* | 22 | 1
SMILES | FBW7 activator | TEAD-YAP inh | MITF inh | GPR151 activ
CN(C)c1ccnc2sc(C(N)=O)c(N)c12 | 0 | 53* | 11 | -1
CCCN1C(=O)C(=O)c2cc(Br)ccc21 | 0 | 63* | -13 | 0
Cc1ccccc1C(OCC(O)CN(C)C1CCN(C)CC1)c1ccccc1 (centres undefined) | 0 | 2 | 29 | 0
CC(C)Cc1nnc2sc(NC(=O)C(C)Oc3ccccc3)nn12 (centres undefined) | 0 | 2 | -2 | 4
N#Cc1cc2cc3c(cc2nc1SCC(=O)NCc1cccs1)OCCO3 | 1 | 46* | 7 | -1
N[C@H](Cc1ccc(F)cc1)c1nc2ccc(-c3cn[nH]c3)cc2c(=O)[nH]1 | 0 | 81* | 28 | 1
CCN(CC)C(=O)CSc1nc2ccc(I)cc2c(=O)n1CC | 0 | 2 | 6 | 0
COc1ccccc1-n1c(SC)nc(O)cc1=O | 3.9* | 6 | 2 | 0
CCc1ccc(OCC(=O)N/N=C/c2ccccc2O)cc1 | 0 | -1 | -20 | 0
O=C(NCc1cccnc1)c1ccc2nc(Nc3ccccc3)sc2c1 | 0 | 3 | 1 | -1

Screening data (PubChem BioAssay)
